One test relates to WEE1. The conditions noted are these: Compound Concentration (nM):1000.
The subject of a further test is WEE2. The conditions noted are these: Compound Concentration (nM):1000.
The test system of the next test is WNK1. The conditions noted are these: Compound Concentration (nM):1000.
The next test relates to WNK2. The conditions noted are these: Compound Concentration (nM):1000.
A further test relates to WNK3. The conditions noted are these: Compound Concentration (nM):1000.
The subject of a further test is WNK4. The conditions noted are these: Compound Concentration (nM):1000.
Another test concerns T1, YANK1.
T1 construct: gene STK32A
The conditions noted are these: Compound Concentration (nM):1000.

The next test deals with T2, YANK2.
T2 construct: gene STK32B
The conditions noted are these: Compound Concentration (nM):1000.

Another test relates to T3, YANK3.
T3 construct: gene STK32C
The conditions noted are these: Compound Concentration (nM):1000.

Another test concerns T4, YES.
T4 construct: gene YES1
The conditions noted are these: Compound Concentration (nM):1000.

The next test concerns T5, YSK1.
T5 construct: gene STK25
The conditions noted are these: Compound Concentration (nM):1000.

For the next test, the system named is T6, YSK4.
T6 construct: gene MAP3K19
The conditions noted are these: Compound Concentration (nM):1000.

Another test has as its system ZAK. The conditions noted are these: Compound Concentration (nM):1000.
The next test has as its system ZAP70. The conditions noted are these: Compound Concentration (nM):1000.
In a further test the test system is T7, p38-alpha.
T7 construct: gene MAPK14
The conditions noted are these: Compound Concentration (nM):1000.

The next test concerns T8, p38-beta.
T8 construct: gene MAPK11
The conditions noted are these: Compound Concentration (nM):1000.

In the next test the test system is T9, p38-delta.
T9 construct: gene MAPK13
The conditions noted are these: Compound Concentration (nM):1000.

For the next test, the system named is T10, p38-gamma.
T10 construct: gene MAPK12
The conditions noted are these: Compound Concentration (nM):1000.

Each structure is given as a SMILES string.
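Throughout, for Percent Control: KINOMEscan scanMAX binding as percent activity remaining versus control; lower means stronger binding.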

With `COc1cc2ncn(-c3cc(O[C@H](C)c4ccccc4Cl)c(C(N)=O)s3)c2cc1OC` [GSK237701A], the “Percent Control” value with WEE1 was 100%; with WEE2, 76%; in the test with WNK1 it was 2.9%; in the test on WNK2, 6.1%; with WNK3, 0.8%; in the test on WNK4, 11%. The “Percent Control” value was 91% in the test on YANK1; 100% with YANK2; 92% in the test on YANK3; 87% in the test with YES; 78% in the test on YSK1; 5.6% with YSK4. The “Percent Control” value was 100% in the test with ZAK; 93% with ZAP70; 100% with p38-alpha; 100% in the test on p38-beta; 100% with p38-delta; 100% in the test on p38-gamma.

With `Cl.O=S1CCN(Cc2ccc(-c3ccc4ncnc(Nc5ccc(OCc6ccccc6)c(F)c5)c4c3)o2)CC1` [GW576924A], the “Percent Control” value in the test with WEE1, in the test with WEE2, with WNK1, in the test with WNK2, in the test with WNK3 and in the test on WNK4 was 100% in each case. Further, the “Percent Control” value with YANK1 was 100%; in the test on YANK2, 100%; in the test on YANK3, 100%; with YES it was 100%; in the test with YSK1, 81%; with YSK4, 100%. Also, the “Percent Control” value with ZAK is 100%; with ZAP70, 100%; in the test with p38-alpha, 100%; in the test with p38-beta it was 100%; in the test with p38-delta it was 100%; in the test on p38-gamma, 99%.

As to `NS(=O)(=O)c1ccc(N/N=C2\C(=O)Nc3ccc(Cl)cc32)cc1` [GW280670X], the “Percent Control” value with WEE1 is 100%; in the test on WEE2, 100%; in the test with WNK1, 99%; in the test on WNK2, 100%; with WNK3, 100%; with WNK4 it was 100%. For the same molecule, the “Percent Control” value was 100% with YANK1; 100% in the test on YANK2; 100% in the test with YANK3; 100% with YES; 80% in the test on YSK1; 31% with YSK4. The “Percent Control” value with ZAK, in the test on ZAP70, with p38-alpha, with p38-beta, with p38-delta and in the test on p38-gamma was 100% in each case.

Regarding `Cl.O=C(O[C@H]1CN[C@H](C#Cc2cc3ncnc(Nc4ccc5c(cnn5Cc5ccccc5)c4)c3s2)C1)N1CCOCC1` [GSK200398A], the “Percent Control” value in the test with WEE1 was 89%; with WEE2, 96%; in the test on WNK1 it was 80%; with WNK2, 94%; in the test with WNK3 it was 100%; in the test on WNK4, 95%. Moreover, the “Percent Control” value with YANK1 is 100%; with YANK2, 100%; in the test on YANK3, 100%; with YES, 98%; with YSK1, 79%; in the test on YSK4, 83%. The “Percent Control” value in the test on ZAK was 82%; with ZAP70, 89%; in the test with p38-alpha it was 100%; in the test on p38-beta it was 100%; in the test with p38-delta it was 100%; in the test with p38-gamma, 100%.

With `COc1cc(N2CCN(C(C)C)CC2)ccc1Nc1nc(Nc2ccc(F)cc2C(=O)NC[C@@H](O)CO)c2cc[nH]c2n1` [GSK1392956A], the “Percent Control” value with WEE1 is 96%; with WEE2, 100%; with WNK1, 92%; in the test with WNK2, 100%; with WNK3, 100%; with WNK4, 69%. In addition, the “Percent Control” value was 100% with YANK1; 100% in the test with YANK2; 100% with YANK3; 99% in the test with YES; 89% in the test on YSK1; 34% in the test with YSK4. The “Percent Control” value with ZAK was 93%; in the test on ZAP70 it was 86%; in the test with p38-alpha, 100%; with p38-beta, 100%; with p38-delta, 100%; with p38-gamma, 91%.

Take `O=C(NCCO)c1cccc(-c2cc(Nc3ccc(OC(F)(F)F)cc3)ncn2)c1` [GNF-5]: in the test on ABL1, the Kinases covered result is on record as “ABL1”.

For `Nc1ncnc2occ(-c3ccc(NC(=O)Nc4cc(C(F)(F)F)ccc4F)cc3)c12` [GW770249X], the “Percent Control” value was 100% in the test with WEE1; 100% in the test on WEE2; 96% in the test on WNK1; 100% in the test with WNK2; 100% in the test with WNK3; 100% with WNK4. Also, the “Percent Control” value is 99% in the test on YANK1; 100% with YANK2; 100% in the test with YANK3; 98% with YES; 70% in the test with YSK1; 0.1% in the test on YSK4. Besides, the “Percent Control” value in the test with ZAK is 46%; in the test on ZAP70, 86%; with p38-alpha, 85%; with p38-beta, 57%; in the test on p38-delta it was 4.8%; with p38-gamma, 18%.

As to `COc1ccc(COc2ccc(Cc3cnc(N)nc3N)cc2OC)cc1` [GW632580X], the “Percent Control” value in the test with WEE1 was 98%; in the test on WEE2 it was 83%; with WNK1 it was 98%; in the test with WNK2, 84%; in the test on WNK3, 92%; in the test on WNK4, 82%. The “Percent Control” value is 100% in the test with YANK1; 100% in the test with YANK2; 100% with YANK3; 82% in the test on YES; 100% in the test on YSK1; 91% in the test with YSK4. In addition, the “Percent Control” value in the test with ZAK is 87%; in the test on ZAP70, 97%; in the test with p38-alpha it was 100%; in the test with p38-beta, 100%; in the test with p38-delta, 85%; with p38-gamma, 89%.

On to `Cl.c1ccc(Cc2nc3ccc(Nc4ncnc5ccccc45)cc3[nH]2)cc1` [GR269666A], for which the “Percent Control” value in the test on WEE1, in the test with WEE2, in the test on WNK1, with WNK2, in the test with WNK3 and in the test on WNK4 was 100% in each case. Also, the “Percent Control” value with YANK1 is 100%; in the test with YANK2, 100%; with YANK3, 100%; in the test on YES it was 100%; with YSK1, 87%; in the test with YSK4, 100%. Besides, the “Percent Control” value with ZAK was 100%; with ZAP70 it was 90%; in the test with p38-alpha it was 100%; with p38-beta, 100%; with p38-delta it was 100%; in the test on p38-gamma, 100%.

`COc1cc(/C=N/Nc2ncnc3[nH]ncc23)ccc1O` [GW578748X]: the “Percent Control” value was 100% in the test with WEE1; 80% with WEE2; 100% in the test with WNK1; 70% with WNK2; 64% in the test on WNK3; 100% with WNK4. The “Percent Control” value was 100% with YANK1; 100% in the test on YANK2; 100% with YANK3; 87% in the test on YES; 70% in the test on YSK1; 3.2% in the test on YSK4. In addition, the “Percent Control” value is 59% in the test with ZAK; 76% in the test on ZAP70; 100% with p38-alpha; 100% in the test with p38-beta; 100% with p38-delta; 69% in the test on p38-gamma.

In the case of `COc1cccc(-n2ncc3c(N/N=C/c4ccncc4)ncnc32)c1` [GW784752X], the “Percent Control” value was 100% in the test with WEE1; 89% with WEE2; 98% in the test on WNK1; 100% in the test with WNK2; 100% in the test on WNK3; 100% with WNK4. Further, the “Percent Control” value in the test on YANK1 was 100%; in the test with YANK2 it was 88%; in the test on YANK3, 100%; with YES, 87%; in the test with YSK1, 90%; with YSK4 it was 21%. For the same molecule, the “Percent Control” value in the test with ZAK was 39%; in the test on ZAP70, 98%; with p38-alpha it was 100%; with p38-beta, 100%; with p38-delta, 100%; in the test with p38-gamma, 100%.

(Values after publication PMC7826789 (International Journal of Molecular Sciences, 2021).)
